V-ATPase pHluor: yeast V-ATPase proton transport regulation by pHLuorin. S. cerevisiae, pHLuorin cytosolic pH fluorescence. hit rate 0.37% among 350,000. response, % at 10 µM. AID 504577; in the data active = response mostly above about 7.3%, no sharp cut-off; inactive = mostly below about 5.4%; note: actives read high
proKLK7 act: activates the human kallikrein-7 zymogen; P49862; purified proKLK7, EDANS-DABCYL substrate fluorescence; 100% is mature enzyme control, 0% vehicle; hit rate 0.9% among 370,000; activation, % at 7 µM;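 active = activation above the mean of all tested compounds plus 3 SD, computed per campaign excluding outliers beyond control limits, cut at about 13% in these data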
ADAM10 inh: inhibits human ADAM10 | hit rate 0.62% among 370,000 | AID 720582 | inhibition, % at 7 µM | recombinant ADAM10, EDANS/DABCYL FRET peptide cleavage, 3 h;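 active = inhibition above a per-campaign cutoff equal to the mean of compounds falling between control-based bounds plus 3 SD, cut at about 20% in these data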
Target sequence (O14672 214-748 limits assumed): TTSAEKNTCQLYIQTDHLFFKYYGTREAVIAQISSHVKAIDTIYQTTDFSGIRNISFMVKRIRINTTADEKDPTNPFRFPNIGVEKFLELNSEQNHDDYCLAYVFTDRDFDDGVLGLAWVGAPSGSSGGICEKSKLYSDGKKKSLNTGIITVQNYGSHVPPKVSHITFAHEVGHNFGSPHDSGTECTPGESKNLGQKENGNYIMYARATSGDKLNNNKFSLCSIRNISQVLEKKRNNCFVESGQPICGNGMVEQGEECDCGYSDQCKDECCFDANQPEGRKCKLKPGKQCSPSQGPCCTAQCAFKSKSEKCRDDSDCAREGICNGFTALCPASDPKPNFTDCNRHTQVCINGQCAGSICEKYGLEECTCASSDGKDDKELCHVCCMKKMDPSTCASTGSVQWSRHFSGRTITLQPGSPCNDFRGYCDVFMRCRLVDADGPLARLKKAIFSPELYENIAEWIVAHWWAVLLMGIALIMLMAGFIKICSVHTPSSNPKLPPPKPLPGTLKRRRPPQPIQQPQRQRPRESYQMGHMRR
ADAM17 inh: inhibitors of human ADAM17 | recombinant ADAM17, EDANS/DABCYL FRET peptide cleavage | inhibition, % at 6.95 µM | hit rate 0.83% among 370,000 | P78536;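 active = inhibition above the mean of compounds lying between control limits plus 3 SD, set per campaign, cut at about 8.5% in these data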
ADAM10 confirm: confirmation of inhibitors of human ADAM10 | shares compounds with ADAM10 inh | ADAM10 QFRET peptide cleavage, EDANS fluorescence | AID 743208 | hit rate 1% among 2,100 | inhibition, % at 6.95 µM;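 active = inhibition above about 20% chosen separately for each screening run, limit read from the data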
ADAM17 counter: counter-screen for ADAM10 exosite inhibitors: inhibitors of human ADAM17; shares compounds with ADAM10 inh; ADAM17 QFRET peptide cleavage, EDANS fluorescence; inhibition, % at 6.95 µM; hit rate 0.5% among 2,100; AID 743214;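 active = mean triplicate inhibition above the solvent-only control wells' mean plus 3 SD, cut at about 12% in these data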
ADAM10 counter: counter-screen for ADAM17 exosite inhibitors: inhibitors of human ADAM10 | shares compounds with ADAM17 inh | recombinant ADAM10, EDANS/DABCYL FRET peptide cleavage, 3 h | inhibition, % at 6.95 µM | hit rate 47% among 2,900;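 active = mean inhibition over the triplicate runs exceeds the activity threshold set in the earlier primary screen, cut at about 20% in these data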
ADAM17 confirm: confirmation of inhibitors of human ADAM17. shares compounds with ADAM17 inh. recombinant ADAM17, EDANS/DABCYL QFRET peptide cleavage. inhibition, % at 6.95 µM. hit rate 65% among 2,900;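 active = mean inhibition across replicates above the hit cutoff set in the primary screen, cut at about 8.5% in these data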
Large screens that a line does not name were inactive (follow-up assays come after a bar, where shown). Most compounds without a hit are left out; they make up all but 2.3% or so of the library.

O=C(N/N=C/c1ccc(Br)o1)/C(=C/c1ccc([N+](=O)[O-])cc1)NC(=O)c1ccccc1	ADAM10 inh 31, ADAM17 inh 13 | ADAM10 confirm inactive | ADAM17 counter inactive | ADAM10 counter 32 | ADAM17 confirm 17
CCOc1cc(C(c2c(C)[nH][nH]c2=O)c2c(C)[nH][nH]c2=O)ccc1OC(=O)c1cccc([N+](=O)[O-])c1	ADAM10 inh 27, ADAM17 inh 24 | ADAM10 confirm inactive | ADAM17 counter inactive | ADAM10 counter inactive | ADAM17 confirm inactive
O=C(O)COc1ccccc1C=NNC(=O)Cc1cc(=O)[nH][nH]1	none (no result: V-ATPase pHluor)
C=CCC[C@H](Cc1ccc(F)cc1)C(=O)OC[C@H](Cc1c[nH]c2ccccc12)NC(=O)[C@@H](CC=C)CC(=O)N(CCO)Cc1ccccc1	ADAM10 inh 27, ADAM17 inh 14 | ADAM10 confirm inactive | ADAM17 counter inactive | ADAM10 counter 40 | ADAM17 confirm 20
Cc1ccc(S(=O)(=O)N2CC[C@@]3(Cc4ccccc4)Cc4ccccc4C[C@@H]23)cc1	none (no result: V-ATPase pHluor, proKLK7 act)
CCOc1cc(/C=N/NC(=O)CNc2cccc(C)c2)ccc1OC(=O)c1ccccc1	ADAM10 inh 25, ADAM17 inh 12 | ADAM10 confirm inactive | ADAM17 counter inactive | ADAM10 counter 33 | ADAM17 confirm 16
COc1cc(/C=N/NC(=O)[C@H](Cc2c[nH]c3ccccc23)NC(=O)OCC(C)C)cc([N+](=O)[O-])c1O	ADAM10 inh 32, ADAM17 inh 16 | ADAM10 confirm inactive | ADAM17 counter inactive | ADAM10 counter inactive | ADAM17 confirm inactive
COc1ccc(S[C@]2(C(=O)N3CCN(C(C)=O)CC3)CC(=O)N[C@@H]2c2ccc(OC)cc2)cc1	none (no result: V-ATPase pHluor)
CCOc1cc(/C=C/c2ccc3cccc([N+](=O)[O-])c3n2)cc(Cl)c1O	ADAM10 inh 25, ADAM17 inh 15 | ADAM10 confirm inactive | ADAM17 counter inactive | ADAM10 counter inactive | ADAM17 confirm inactive
CCC[C@H]1[C@@H](NC(=O)C2CCOC2)CC[C@@]23CCCN2C(=O)CCC[C@@H]13 (stereo not given in full)	none (no result: V-ATPase pHluor, proKLK7 act)
COC(=O)C1(C)Nc2ccccc2C(=O)N1c1ccccc1C (stereo not given)	none
Cc1ccc(S(=O)(=O)N(C)[C@H]2C[C@H]3c4[nH]c5c(-c6ccccc6)cccc5c4CCN3C(=O)[C@H]2[C@H](C)O)cc1	none (no result: V-ATPase pHluor)
O=C(NCc1ccco1)O[C@@H]1CC[C@@]23CCCN2C(=O)CCC[C@H]3C1	none (no result: V-ATPase pHluor, proKLK7 act)
COc1ccc([C@@H]2[C@@H]3C(=O)N(C(C)(C)C)C(=O)[C@@H]3[C@]3(Cc4ccccc4)C(=O)N(c4cccc(Cl)c4)C(=O)N23)cc1	ADAM10 inh 37, ADAM17 inh 9.8 | ADAM10 confirm inactive | ADAM17 counter inactive | ADAM10 counter 26 | ADAM17 confirm 15
C[C@@H]1[C@@H](O)C[C@]2(C[C@@H](O)c3ccccc3O2)O[C@H]1c1ccccc1	none (no result: V-ATPase pHluor)
O=C(O)CCCCN1C(=O)C=CC1=O	none (no result: V-ATPase pHluor)
Cc1ccc(NS(=O)(=O)c2ccc(Cl)c(NC(=S)NC(=O)C3CCCCC3)c2)cc1Cl	ADAM10 inh 27, ADAM17 inh 13 | ADAM10 confirm inactive | ADAM17 counter inactive | ADAM10 counter 46 | ADAM17 confirm 27
O=C(O)c1ccccc1NS(=O)(=O)c1ccc(NNC(=S)Nc2ccc(OC(F)F)cc2)c([N+](=O)[O-])c1	ADAM10 inh 24, ADAM17 inh 11 | ADAM10 confirm inactive | ADAM17 counter inactive | ADAM10 counter inactive | ADAM17 confirm 12
O=[N+]([O-])c1cc(S(=O)(=O)Nc2ccccc2)ccc1N1CCN(c2ccccc2)CC1	ADAM10 inh 24, ADAM17 inh 11 | ADAM10 confirm inactive | ADAM17 counter inactive | ADAM10 counter 38 | ADAM17 confirm 21

Compound activity deposited in PubChem by several laboratories.
